# Hits are enriched below; roughly 9.5% of the tested compounds scored in any of these assays.
# Pf growth 96h – P. falciparum growth inhibition at 96 hour, primary screen for plastid delayed-death inhibitors | P. falciparum luciferase reporter growth, 96 h | hit rate 6.9% among 320,000 | Potency, µM (doses to about 28.7 µM), for the others: top-dose activity change, negative = inhibition, most hits filed as inhibitors; further: on the % scale 0 is the no-effect control and ±100 the full control effect
#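 Readout is luminescence from an integrated firefly luciferase in P. falciparum. Red cells, 2% hematocrit and 0.05% parasitemia final, were cultured with compound through two parasite generations (96 hours) at 37 C, 5% CO2.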
# RE007 growth inh – less growth of the S. pombe RE007 Vpr strain. S. pombe RE007 Vpr strain, BacTiter-Glo ATP luminescence, 24 h. Potency, µM (series often up to 92.2 µM), for inactives: top-dose activity change, negative = less growth, hits mostly inhibitors. hit rate 0.21% among 360,000; active means well fitted falling curve with a large enough effect; inconclusive means small, poorly fitted or top-dose-only effect; inactive means no such curve, though single readings can be large or run the other way; further: on the % scale 0 is the no-effect control and ±100 the full control effect; nearly all actives have a fitted effect of over 50% in size
#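 Fission yeast strain RE007, carrying one chromosomally integrated HIV-1 vpr copy, was seeded at OD 0.01 in PMG+AL medium with 23 nL pinned compound. After 24 h at 30 °C and 99% humidity, viability was read by BacTiter-Glo luminescence.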
# SARS PLP yeast – SARS-CoV PLP inhibition in yeast. S. cerevisiae expressing SARS-CoV PLpro, growth rescue. Potency, µM (highest dose often 32.9 µM), without a hit: top-dose activity, positive = growth rescue, hits mostly activators. hit rate 0.19% among 330,000; calls by dose curve; further: 0% is about no effect; nearly all actives have a fitted effect of over 55% in size
# NS1 function inh – blocks influenza NS1 protein function | Potency, µM (top dose mostly 46.1 µM), inactives show top-dose activity, positive = more growth | hit rate 0.4% among 270,000; calls by dose curve; further: actives are rising curves; nearly all actives have a fitted effect of over 50% in size
#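 Read-out: OD600 growth recovery of NS1-expressing budding yeast. Cells grown overnight at 30C in -URA glucose medium, washed, resuspended and diluted 1:100 in 2% galactose assay medium, pH 6.0. Same strain lacking NS1 served as positive control.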
# Pf growth 48h – P. falciparum growth inhibition at 48 hours (one generation) | P. falciparum luciferase growth in erythrocytes, 48 h | Potency, µM (top dose mostly 28.7 µM), for inactives: at the highest dose activity change, negative = inhibition, most hits filed as inhibitors | hit rate 5.9% among 310,000; further: on the % scale 0 is the no-effect control and ±100 the full control effect
#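 Cell-based growth assay: transgenic P. falciparum expressing firefly luciferase, cultured in red cells within RPMI 1640 containing 0.5% w/v Albumax, 24 mM bicarbonate and gentamycin. A drop in luciferase activity indicates inhibition.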
# * marks the source's active call; other numbers are inactive results; ? = inconclusive; · = not tested or not shown; [ ] = another dose, or the depositor's remark. Unless noted, the call rests on the fitted dose curve; in most records, active means well fitted inhibition curve with a large enough effect; inconclusive means small, poorly fitted or top-dose-only effect, or another doubt; inactive means no such curve, though single readings can be large or run the other way. Potency means the concentration at half of the fitted maximal effect.
SMILES,Pf growth 96h,RE007 growth inh,SARS PLP yeast,NS1 function inh,Pf growth 48h
CCCC[C@]12Cc3cc(OC)c(OC)cc3C(O1)C1=C(O2)C(=O)c2ccccc2C1=O,26.3%[5.75 µM],·,-2.0%[6.58 µM],10.8%,1.35µM*
CCCCc1ccc(-c2c(C#N)c(N)nc3c2CCCC3)s1,13.1µM*,4.4%,1.4%,2.9%,?
Nc1ccccc1-c1ccc([N+](=O)[O-])cc1,·,14.7%,·,·,·
CCC(=Nc1ccc(OC)cc1OC)c1c(O)n(C2CCCCC2)c(=O)[nH]c1=O,?,10.7%,-4.8%,13.8%,7.38µM*
CC(=O)c1c(C)[nH]c(C(=O)OCC(=O)Nc2cc(S(=O)(=O)N3CCCC3)ccc2Cl)c1C,24.5%,4.2%,-17.5%,2.7%,-22.2%
Cc1cc(NC(=O)CN2C(=O)CC(c3ccco3)Sc3ccccc32)no1 (stereo not drawn),11.7µM*,-1.7%,21.9%,?,?
O=c1[nH]c(C2CCN(S(=O)(=O)c3ccc(S(=O)(=O)NC4CC4)cc3)CC2)nc2c1nnn2Cc1ccc(F)cc1,?,3.8%,2.0%,?,?
CCOC(=O)c1ccc2ncc(C(=O)OCC)c(NCc3ccco3)c2c1,1.65µM*,-3.4%,1.9%,-25.6%,·
O=C(COc1ccccc1F)Nc1c2c(nn1-c1ccccc1)CS(=O)(=O)C2,?,10.9%,-4.6%,0.2%,?
O=C(COC(=O)COc1ccc(Cl)cc1Br)NCc1cccs1,26.9%,-0.2%,-16.4%,-7.6%,16.9%
COc1ccc(C(=O)NC(=S)Nc2ccc(N3CCCC3)cc2)cc1,47.1%[5.75 µM],-20.3%,-0.6%,·,2.6%[5.75 µM]
CCOC(=O)C1=C(N)Oc2ccc3ccccc3c2C1c1cccnc1 (stereo not drawn),9.28µM*,3.5%,-23.6%,0.3%,?
Cc1ccc2nc(-c3ccncc3)cc(-c3ccccc3)c2c1,9.28µM*,?,-15.0%,-91.6%,10.4µM*
Cc1cccc(NC(=O)C(c2ccccc2Cl)N2CCOCC2)c1 (stereo not drawn),14.7µM*,10.1%,-1.1%,·,11.7µM*
CCCCCCCCCCn1ccc(=N)cc1,?,?,-3.8%,-106.1%,0.208µM*
CCOC(=O)[C@H]1[C@H]2COc3ccc(OC)cc3[C@@H]2N2C(=O)CN(Cc3ccc(Cl)cc3)C(=O)[C@@]12C,?,-0.3%,0.9%,·,14.7µM*
COc1cc(C(=O)NCC(c2ccco2)N2CCOCC2)cc(OC)c1OC (stereo not drawn),5.1%,-12.9%,0.8%,·,?
Cc1cccc2c1N(C(=O)c1ccco1)C(C)(C)c1ssc(=S)c1-2,5.22µM*,0.6%,-0.1%,-7.1%,?
O=C(Cn1c(=O)oc2ccccc21)NCC1COc2ccccc2O1 (stereo not drawn),18.1%,-22.3%,7.7%,-1.4%,2.6%
Cc1ccc(C(=O)Nc2ccncc2)c(Cl)c1,?,-18.1%,-9.1%,-30.9%,4.2%
CCC(=O)N1CCc2cc(S(=O)(=O)NCCC(=O)Nc3cc(C)cc(C)c3)ccc21,41.4%,2.1%,7.3%,2.7%,?
CC1(C)CC(=O)C(C=Nc2ccccc2C(=O)O)=C(O)C1,55.1%,11.3%,-4.2%,0.2%,1.8%
O=C(N/N=C/c1ccc(O)cc1)c1cc(C23CC4CC(CC(C4)C2)C3)[nH]n1,-26.8%,-19.2%,0.7%,-1.3%,-25.0%
COc1ccc(C(=O)N/C(=C\c2cccc3ccccc23)C(=O)NCCc2c[nH]c3ccccc23)cc1OC,5.86µM*,2.7%,0.3%,?,2.94µM*
Cc1ccc(C(=O)N2CCN3C(=O)c4ccccc4C23c2ccc(Cl)cc2)cc1 (stereo not drawn),6.57µM*,2.6%,-20.9%,9.3%,·
SMILES,Pf growth 96h,RE007 growth inh,SARS PLP yeast,NS1 function inh,Pf growth 48h
O=C(Nc1ccc(N2CCOCC2)cc1N1CCOCC1)c1ncoc1-c1cccc(F)c1,-25.9%,-2.8%,2.0%,4.8%,11.7µM*
COc1ccc(OC)c(CN(CCN2CCOCC2)C(=O)Nc2cccc(Cl)c2)c1,-21.1%,-3.8%,9.5%,-1.1%,-12.6%
CCCN(CCC)CCCNC(=O)c1cc2cc3ccc(OC)cc3nc2o1,-1.1%,-11.9%,2.6%,-2.4%,?
O=c1[nH]n2c(=O)c3c([nH]c2c1N=Nc1cccc(C(F)(F)F)c1)CCCC3,?,20.0%,0.4%,?,13.1µM*
O=C(O)c1ccc(N2C(=O)CC(N3CCN(c4cccc(C(F)(F)F)c4)CC3)C2=O)cc1 (stereo not drawn),-5.2%,-15.2%,-4.7%,6.6%,14.2%
CCN(CC)S(=O)(=O)N1CCC(C(=O)NCc2ccc3c(c2)OCO3)CC1,2.62µM*,1.4%,25.1%,13.8%,-10.2%
COc1cccc(NC(=O)Cc2nnc(SCCOc3ccccc3)n2C)c1,·,3.7%,-1.1%,-7.3%,5.8%
COc1ccc(C(=O)NCC(C)C)c(OC)c1,9.28µM*,0.0%,5.0%,0.8%,?
